# From paper PMC7862700, “An all-to-all approach to the identification of sequence-specific readers for epigenetic DNA modifications on cytosine”
# What was measured:
# Experiment in all cases: DAPPL (digital affinity profiling via proximity ligation, sequencing); 10 mM Tris-HCl pH 7.5, 50 mM NaCl, 1 mM DTT, 4% glycerol, room temperature, 30 min; GST-TFs on glutathione beads, 16-mer random dsDNA library, 0.1% formaldehyde crosslink after washing; high values mean tight binding
# FEV = target: T1, FEV (Homo sapiens, UniProt Q99581 1-238); conditions: protein: recombinant; tags: N-terminal GST; dsDNA, one strand shown
# T1 sequence: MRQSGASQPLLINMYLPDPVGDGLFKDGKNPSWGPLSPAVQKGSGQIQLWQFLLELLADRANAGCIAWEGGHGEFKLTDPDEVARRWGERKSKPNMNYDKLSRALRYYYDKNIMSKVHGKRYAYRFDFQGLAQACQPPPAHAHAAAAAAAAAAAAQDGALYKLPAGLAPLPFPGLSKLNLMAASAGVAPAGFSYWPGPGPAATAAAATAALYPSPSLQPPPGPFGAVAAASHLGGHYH
# Outline: (§1)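 Pools were built from human transcription factors expressed in yeast as GST fusions, captured on glutathione beads and DNA-barcoded, along with a tag-only sample. Incubation with 200 nmole of a 16-mer random double-stranded DNA library lasted 30 min at room temperature in Tris/NaCl/DTT/glycerol buffer, and was followed by washing, 0.1% formaldehyde crosslinking, proximity ligation, PCR amplification and Illumina NextSeq500 sequencing. Binding signal is the quotient of each hexamer's read frequency for a factor and its frequency for the tag-only sample.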
# ETV5 = ETV5 (Homo sapiens, UniProt P41161 1-510); conditions: protein: recombinant; tags: N-terminal GST; dsDNA, one strand shown
# Outline: as §1
# HSF1 = HSF1 (Homo sapiens, UniProt Q00613 1-529); conditions: protein: recombinant; tags: N-terminal GST; chain copies: 3; dsDNA, one strand shown
# Outline: as §1
# SPIC = target: T2, SPIC (Homo sapiens, UniProt Q8N5J4 1-248); conditions: protein: recombinant; tags: N-terminal GST; dsDNA, one strand shown
# T2 sequence: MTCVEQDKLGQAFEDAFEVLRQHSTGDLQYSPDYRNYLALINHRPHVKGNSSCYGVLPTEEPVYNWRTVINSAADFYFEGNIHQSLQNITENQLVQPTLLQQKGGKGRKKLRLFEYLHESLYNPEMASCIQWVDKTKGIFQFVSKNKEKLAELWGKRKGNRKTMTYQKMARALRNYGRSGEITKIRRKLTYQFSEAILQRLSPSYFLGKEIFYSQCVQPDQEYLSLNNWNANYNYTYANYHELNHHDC
# Outline: as §1
# ELF4 = ELF4 (Homo sapiens, UniProt Q99607 1-663); conditions: protein: recombinant; tags: N-terminal GST; dsDNA, one strand shown
# Outline: as §1
# ELK4 = target: T3, ELK4 (Homo sapiens, UniProt P28324-2 1-405); conditions: protein: recombinant; tags: N-terminal GST; dsDNA, one strand shown
# T3 sequence: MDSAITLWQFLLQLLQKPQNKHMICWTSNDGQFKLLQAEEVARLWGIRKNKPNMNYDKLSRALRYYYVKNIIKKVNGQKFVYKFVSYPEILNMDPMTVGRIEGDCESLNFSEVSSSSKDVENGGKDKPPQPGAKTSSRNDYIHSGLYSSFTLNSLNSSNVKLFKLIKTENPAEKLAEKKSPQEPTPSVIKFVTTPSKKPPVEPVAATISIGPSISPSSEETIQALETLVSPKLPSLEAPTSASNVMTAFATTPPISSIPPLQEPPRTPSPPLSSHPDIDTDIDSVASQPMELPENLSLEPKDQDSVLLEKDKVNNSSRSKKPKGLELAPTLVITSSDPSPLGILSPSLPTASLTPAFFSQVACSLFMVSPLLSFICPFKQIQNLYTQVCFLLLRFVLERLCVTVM
# Outline: as §1
# ETV2 = target: T4, ETV2 (Homo sapiens, UniProt O00321 1-342); conditions: protein: recombinant; tags: N-terminal GST; dsDNA, one strand shown
# T4 sequence: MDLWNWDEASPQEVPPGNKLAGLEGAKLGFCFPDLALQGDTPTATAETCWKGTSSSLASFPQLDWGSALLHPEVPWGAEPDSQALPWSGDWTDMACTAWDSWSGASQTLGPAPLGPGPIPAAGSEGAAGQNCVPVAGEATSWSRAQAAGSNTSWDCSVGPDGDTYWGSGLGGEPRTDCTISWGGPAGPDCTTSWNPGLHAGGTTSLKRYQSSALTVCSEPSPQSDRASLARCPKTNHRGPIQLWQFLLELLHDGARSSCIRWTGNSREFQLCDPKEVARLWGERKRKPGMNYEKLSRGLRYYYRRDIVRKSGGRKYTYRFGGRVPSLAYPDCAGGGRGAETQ
# Outline: as §1
# ELF3 = target: T5, ELF3 (Homo sapiens, UniProt P78545 1-371); conditions: protein: recombinant; tags: N-terminal GST; dsDNA, one strand shown
# T5 sequence: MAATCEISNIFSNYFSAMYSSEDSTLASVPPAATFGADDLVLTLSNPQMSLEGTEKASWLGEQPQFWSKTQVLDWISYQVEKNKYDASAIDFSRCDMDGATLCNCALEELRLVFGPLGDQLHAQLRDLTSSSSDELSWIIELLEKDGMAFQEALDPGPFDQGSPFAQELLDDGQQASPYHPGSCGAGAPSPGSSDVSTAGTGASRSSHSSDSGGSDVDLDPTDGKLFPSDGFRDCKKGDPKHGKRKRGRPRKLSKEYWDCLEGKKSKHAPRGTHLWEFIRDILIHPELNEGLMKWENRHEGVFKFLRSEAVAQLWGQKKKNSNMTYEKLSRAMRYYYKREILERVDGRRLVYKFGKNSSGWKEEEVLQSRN
# Outline: as §1
# CRX = CRX (Homo sapiens, UniProt O43186 1-299); conditions: protein: recombinant; tags: N-terminal GST; dsDNA, one strand shown
# Outline: as §1
# ETV1 = ETV1 (Homo sapiens, UniProt P50549 1-477); conditions: protein: recombinant; tags: N-terminal GST; dsDNA, one strand shown
# Outline: as §1
# ERF = target: T6, ERF (Homo sapiens, UniProt P50548 1-548); conditions: protein: recombinant; tags: N-terminal GST; dsDNA, one strand shown
# T6 sequence: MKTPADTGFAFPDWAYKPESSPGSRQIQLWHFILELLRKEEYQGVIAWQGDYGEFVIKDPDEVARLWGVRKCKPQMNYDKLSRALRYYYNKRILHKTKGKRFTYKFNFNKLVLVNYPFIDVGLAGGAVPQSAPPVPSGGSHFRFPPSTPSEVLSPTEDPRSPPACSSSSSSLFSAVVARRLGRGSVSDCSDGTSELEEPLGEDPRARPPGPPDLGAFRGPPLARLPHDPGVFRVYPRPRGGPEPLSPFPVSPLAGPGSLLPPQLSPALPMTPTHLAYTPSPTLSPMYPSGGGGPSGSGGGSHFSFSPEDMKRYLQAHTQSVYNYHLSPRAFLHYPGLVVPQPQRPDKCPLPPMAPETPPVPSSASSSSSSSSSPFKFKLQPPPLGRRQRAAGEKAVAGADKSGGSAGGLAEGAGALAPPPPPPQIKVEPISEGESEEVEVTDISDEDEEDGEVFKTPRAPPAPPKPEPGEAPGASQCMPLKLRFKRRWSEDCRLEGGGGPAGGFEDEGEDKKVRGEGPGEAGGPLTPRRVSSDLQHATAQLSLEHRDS
# Outline: as §1
# ETV3L = target: T7, ETV3L (Homo sapiens, UniProt Q6ZN32 1-361); conditions: protein: recombinant; tags: N-terminal GST; dsDNA, one strand shown
# T7 sequence: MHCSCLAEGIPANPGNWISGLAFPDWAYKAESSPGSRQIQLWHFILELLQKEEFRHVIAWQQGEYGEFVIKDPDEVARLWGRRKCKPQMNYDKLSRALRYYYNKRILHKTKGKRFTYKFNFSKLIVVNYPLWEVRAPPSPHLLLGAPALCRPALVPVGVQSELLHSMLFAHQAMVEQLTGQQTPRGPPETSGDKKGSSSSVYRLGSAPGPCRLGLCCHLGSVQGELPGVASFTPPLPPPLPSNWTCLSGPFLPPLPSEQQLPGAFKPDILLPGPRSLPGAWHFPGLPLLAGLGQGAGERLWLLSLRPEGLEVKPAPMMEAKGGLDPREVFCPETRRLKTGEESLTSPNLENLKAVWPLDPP
# Outline: as §1
# ETS2 = target: T8, ETS2 (Homo sapiens, UniProt P15036 1-469); conditions: protein: recombinant; tags: N-terminal GST; dsDNA, one strand shown
# T8 sequence: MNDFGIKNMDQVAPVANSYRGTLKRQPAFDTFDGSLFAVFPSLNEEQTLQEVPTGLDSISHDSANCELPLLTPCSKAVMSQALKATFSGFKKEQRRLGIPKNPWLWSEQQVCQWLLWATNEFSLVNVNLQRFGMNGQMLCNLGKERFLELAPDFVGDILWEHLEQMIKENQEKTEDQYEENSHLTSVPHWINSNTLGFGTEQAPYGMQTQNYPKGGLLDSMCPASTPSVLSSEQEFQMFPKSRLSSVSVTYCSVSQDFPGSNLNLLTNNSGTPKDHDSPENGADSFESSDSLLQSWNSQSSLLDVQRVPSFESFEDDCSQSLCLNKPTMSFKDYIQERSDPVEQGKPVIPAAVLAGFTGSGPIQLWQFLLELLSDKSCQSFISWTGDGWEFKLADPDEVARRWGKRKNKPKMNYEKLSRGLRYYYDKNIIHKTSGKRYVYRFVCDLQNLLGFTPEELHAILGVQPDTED
# Outline: as §1
# SPDEF = target: T9, SPDEF (Homo sapiens, UniProt O95238 1-335); conditions: protein: recombinant; tags: N-terminal GST; dsDNA, one strand shown
# T9 sequence: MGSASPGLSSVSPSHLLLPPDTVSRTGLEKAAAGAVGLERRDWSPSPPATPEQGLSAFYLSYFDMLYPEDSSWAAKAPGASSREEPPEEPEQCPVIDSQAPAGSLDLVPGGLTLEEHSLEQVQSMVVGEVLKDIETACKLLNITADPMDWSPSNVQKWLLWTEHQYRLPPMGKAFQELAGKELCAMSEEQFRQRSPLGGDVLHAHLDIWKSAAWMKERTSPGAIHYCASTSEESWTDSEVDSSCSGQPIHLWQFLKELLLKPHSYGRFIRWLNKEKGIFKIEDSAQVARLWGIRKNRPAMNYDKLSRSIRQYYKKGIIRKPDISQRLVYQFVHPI
# Outline: as §1
# ETV7 = target: T10, ETV7 (Homo sapiens, UniProt Q9Y603 1-341); conditions: protein: recombinant; tags: N-terminal GST; dsDNA, one strand shown
# T10 sequence: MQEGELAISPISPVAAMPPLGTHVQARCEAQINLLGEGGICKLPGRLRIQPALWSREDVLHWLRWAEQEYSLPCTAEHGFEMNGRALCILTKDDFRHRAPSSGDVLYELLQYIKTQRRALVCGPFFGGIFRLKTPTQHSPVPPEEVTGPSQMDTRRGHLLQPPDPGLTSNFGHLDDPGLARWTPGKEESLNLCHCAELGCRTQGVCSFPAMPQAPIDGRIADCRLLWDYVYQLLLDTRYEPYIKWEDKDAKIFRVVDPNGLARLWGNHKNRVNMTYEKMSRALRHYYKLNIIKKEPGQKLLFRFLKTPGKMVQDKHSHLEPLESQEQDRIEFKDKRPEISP
# Outline: as §1
# ELF5 = target: T11, ELF5 (Homo sapiens, UniProt Q9UKW6-2 1-255); conditions: protein: recombinant; tags: N-terminal GST; dsDNA, one strand shown
# T11 sequence: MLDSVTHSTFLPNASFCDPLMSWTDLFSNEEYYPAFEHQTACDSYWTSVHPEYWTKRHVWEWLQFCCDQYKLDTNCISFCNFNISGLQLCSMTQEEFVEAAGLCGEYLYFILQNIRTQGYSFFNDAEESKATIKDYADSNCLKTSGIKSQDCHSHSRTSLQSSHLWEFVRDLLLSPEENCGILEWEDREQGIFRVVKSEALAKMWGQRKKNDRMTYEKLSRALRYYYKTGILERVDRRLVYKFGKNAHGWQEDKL
# Outline: as §1
# ETV3 = target: T12, ETV3 (Homo sapiens, UniProt P41162-2 1-143); conditions: protein: recombinant; tags: N-terminal GST; dsDNA, one strand shown
# T12 sequence: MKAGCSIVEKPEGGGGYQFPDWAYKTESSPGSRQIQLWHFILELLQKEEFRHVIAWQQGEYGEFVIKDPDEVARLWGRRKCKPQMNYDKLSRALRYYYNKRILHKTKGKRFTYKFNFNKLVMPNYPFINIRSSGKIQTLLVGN
# Outline: as §1
# ETV6 = ETV6 (Homo sapiens, UniProt P41212 1-452); conditions: protein: recombinant; tags: N-terminal GST; dsDNA, one strand shown
# Outline: as §1
# Chain of ETV1 (P50549 whole entry): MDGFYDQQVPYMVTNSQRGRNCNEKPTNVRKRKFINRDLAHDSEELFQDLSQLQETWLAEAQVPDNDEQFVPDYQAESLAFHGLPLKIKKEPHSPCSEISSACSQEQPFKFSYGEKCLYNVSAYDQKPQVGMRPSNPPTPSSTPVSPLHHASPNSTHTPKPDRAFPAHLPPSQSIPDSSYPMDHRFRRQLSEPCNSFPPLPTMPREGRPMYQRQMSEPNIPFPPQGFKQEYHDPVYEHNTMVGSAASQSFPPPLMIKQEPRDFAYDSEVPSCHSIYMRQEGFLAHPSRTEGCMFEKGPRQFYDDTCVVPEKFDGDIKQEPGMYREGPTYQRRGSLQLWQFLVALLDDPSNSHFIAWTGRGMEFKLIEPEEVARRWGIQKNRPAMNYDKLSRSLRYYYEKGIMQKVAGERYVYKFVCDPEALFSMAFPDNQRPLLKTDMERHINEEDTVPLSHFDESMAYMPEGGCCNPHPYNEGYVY
# Chain of HSF1 (Q00613 whole entry): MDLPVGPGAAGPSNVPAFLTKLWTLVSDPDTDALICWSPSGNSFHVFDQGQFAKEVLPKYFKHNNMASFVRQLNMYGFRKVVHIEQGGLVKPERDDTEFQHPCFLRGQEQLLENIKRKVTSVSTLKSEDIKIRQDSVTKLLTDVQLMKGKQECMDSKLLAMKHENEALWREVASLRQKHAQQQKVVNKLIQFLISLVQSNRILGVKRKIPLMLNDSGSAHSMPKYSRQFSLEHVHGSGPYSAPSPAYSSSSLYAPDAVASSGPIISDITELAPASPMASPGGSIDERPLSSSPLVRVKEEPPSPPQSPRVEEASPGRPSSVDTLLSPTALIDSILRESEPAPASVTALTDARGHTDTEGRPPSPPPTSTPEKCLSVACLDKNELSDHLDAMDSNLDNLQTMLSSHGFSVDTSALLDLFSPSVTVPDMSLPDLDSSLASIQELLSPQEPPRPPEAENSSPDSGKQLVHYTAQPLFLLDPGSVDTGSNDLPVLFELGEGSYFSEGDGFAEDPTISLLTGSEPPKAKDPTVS
# Chain of ELF4 (Q99607 whole entry): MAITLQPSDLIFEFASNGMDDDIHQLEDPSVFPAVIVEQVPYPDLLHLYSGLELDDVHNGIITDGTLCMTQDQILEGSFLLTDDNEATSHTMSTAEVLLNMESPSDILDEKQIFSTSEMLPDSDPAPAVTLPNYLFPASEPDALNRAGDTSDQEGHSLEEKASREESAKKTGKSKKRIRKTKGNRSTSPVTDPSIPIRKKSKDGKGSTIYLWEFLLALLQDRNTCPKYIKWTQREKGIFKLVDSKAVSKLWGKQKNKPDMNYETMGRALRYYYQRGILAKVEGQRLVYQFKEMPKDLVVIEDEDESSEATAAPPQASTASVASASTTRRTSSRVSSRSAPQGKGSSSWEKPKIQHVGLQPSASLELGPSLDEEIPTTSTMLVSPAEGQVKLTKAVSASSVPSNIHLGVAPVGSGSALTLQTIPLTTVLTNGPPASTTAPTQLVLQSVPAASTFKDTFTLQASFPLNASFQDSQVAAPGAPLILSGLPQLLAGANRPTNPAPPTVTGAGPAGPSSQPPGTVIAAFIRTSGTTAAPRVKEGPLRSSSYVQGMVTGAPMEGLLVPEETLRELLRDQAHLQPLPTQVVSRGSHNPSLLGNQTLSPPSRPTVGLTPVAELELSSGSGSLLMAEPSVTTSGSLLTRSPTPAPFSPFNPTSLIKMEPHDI
# Chain of ETV6 (P41212 whole entry): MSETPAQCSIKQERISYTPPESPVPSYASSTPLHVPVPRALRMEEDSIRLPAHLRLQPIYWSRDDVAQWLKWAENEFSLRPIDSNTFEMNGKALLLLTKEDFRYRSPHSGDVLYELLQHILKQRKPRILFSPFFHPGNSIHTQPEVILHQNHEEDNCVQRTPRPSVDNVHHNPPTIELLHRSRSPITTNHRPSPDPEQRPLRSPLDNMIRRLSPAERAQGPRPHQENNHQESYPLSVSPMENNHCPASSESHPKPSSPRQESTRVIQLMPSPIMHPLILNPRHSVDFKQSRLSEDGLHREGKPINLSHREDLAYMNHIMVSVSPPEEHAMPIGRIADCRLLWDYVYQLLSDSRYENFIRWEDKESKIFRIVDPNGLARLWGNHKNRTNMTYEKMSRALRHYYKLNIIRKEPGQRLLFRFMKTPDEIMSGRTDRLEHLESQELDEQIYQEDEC
# Chain of ETV5 (P41161 whole entry): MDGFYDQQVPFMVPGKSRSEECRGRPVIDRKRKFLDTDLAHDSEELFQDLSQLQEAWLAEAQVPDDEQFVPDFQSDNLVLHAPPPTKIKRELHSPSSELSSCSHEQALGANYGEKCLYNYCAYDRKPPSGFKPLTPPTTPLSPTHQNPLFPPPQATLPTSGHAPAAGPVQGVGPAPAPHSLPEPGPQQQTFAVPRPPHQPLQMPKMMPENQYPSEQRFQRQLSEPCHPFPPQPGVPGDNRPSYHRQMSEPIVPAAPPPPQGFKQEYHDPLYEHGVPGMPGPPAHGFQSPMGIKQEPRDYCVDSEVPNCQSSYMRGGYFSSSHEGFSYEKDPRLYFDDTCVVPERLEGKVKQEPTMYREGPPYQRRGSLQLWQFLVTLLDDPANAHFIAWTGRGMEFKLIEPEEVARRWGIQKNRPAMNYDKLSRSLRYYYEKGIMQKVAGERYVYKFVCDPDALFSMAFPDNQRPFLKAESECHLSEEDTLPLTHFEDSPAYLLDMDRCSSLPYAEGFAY
# Chain of CRX (O43186 whole entry): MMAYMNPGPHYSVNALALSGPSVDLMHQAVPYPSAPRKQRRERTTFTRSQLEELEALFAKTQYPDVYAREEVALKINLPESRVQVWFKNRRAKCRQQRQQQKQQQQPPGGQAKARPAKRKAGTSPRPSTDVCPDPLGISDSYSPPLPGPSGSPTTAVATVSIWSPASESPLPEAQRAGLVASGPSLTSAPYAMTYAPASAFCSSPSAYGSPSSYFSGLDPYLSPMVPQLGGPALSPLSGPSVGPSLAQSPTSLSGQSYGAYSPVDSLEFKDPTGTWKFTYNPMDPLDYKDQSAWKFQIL
sequence,measurement,setting,value
CCCCTC,binding signal,FEV,"1.41 fold enrichment (6-mer frequency, TF over GST control)"
same,binding signal,ETV5,"1.37 fold enrichment (6-mer frequency, TF over GST control)"
same,binding signal,HSF1,"1.13 fold enrichment (6-mer frequency, TF over GST control)"
same,binding signal,SPIC,"1.17 fold enrichment (6-mer frequency, TF over GST control)"
same,binding signal,ELF4,"1.48 fold enrichment (6-mer frequency, TF over GST control)"
same,binding signal,ELK4,"1.5 fold enrichment (6-mer frequency, TF over GST control)"
same,binding signal,ETV2,"1.49 fold enrichment (6-mer frequency, TF over GST control)"
same,binding signal,ELF3,"1.35 fold enrichment (6-mer frequency, TF over GST control)"
same,binding signal,CRX,"1.14 fold enrichment (6-mer frequency, TF over GST control)"
same,binding signal,ETV1,"1.51 fold enrichment (6-mer frequency, TF over GST control)"
same,binding signal,ERF,"1.43 fold enrichment (6-mer frequency, TF over GST control)"
same,binding signal,ETV3L,"1.4 fold enrichment (6-mer frequency, TF over GST control)"
same,binding signal,ETS2,"1.33 fold enrichment (6-mer frequency, TF over GST control)"
same,binding signal,SPDEF,"1.33 fold enrichment (6-mer frequency, TF over GST control)"
same,binding signal,ETV7,"1.24 fold enrichment (6-mer frequency, TF over GST control)"
same,binding signal,ELF5,"1.24 fold enrichment (6-mer frequency, TF over GST control)"
same,binding signal,ETV3,"1.28 fold enrichment (6-mer frequency, TF over GST control)"
same,binding signal,ETV6,"1.28 fold enrichment (6-mer frequency, TF over GST control)"
